Reference: PubChem BioAssay (NCI)
This is part of a sample that, as a whole, favours compounds with a hit. Of some 83,000 tested, about 20% had one in any assay.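 Results are percent growth after 48 hours of single-concentration exposure. 100 means growth as in untreated cells, lower positive values show inhibition; negative values down to -100 show cell death.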 Calls of active or inactive are those of the source. Rule for the calls: active = growth percent below 10; inactive = the rest.

What was measured:
Assay in all cases: NCI-60 one-dose screen, 48 h (100 = growth as untreated, 0 = no growth, -100 = all killed)
Details in all cases: 10 µM unless noted
[1] = test system: NCI-H23 lung
[2] = test system: NCI-H226 lung
[3] = test system: NCI-H322M lung
[4] = test system: HOP-62 NSCLC
[5] = test system: NCI-H460 lung
[6] = test system: HOP-92 NSCLC
[7] = test system: NCI-H522 lung
[8] = test system: A549/ATCC NSCLC
[9] = test system: 786-0 renal
[10] = test system: COLO 205 colon
[11] = test system: DU-145 prostate
[12] = test system: K-562 leukemia
[13] = test system: MALME-3M melanoma
[14] = test system: MDA-MB-231 breast
[15] = test system: RXF 393 renal
[16] = test system: SF-268 CNS
[17] = test system: SF-295 CNS
[18] = test system: SF-539 CNS
[19] = test system: UACC-257 melanoma
[20] = test system: M14 melanoma

Measured: growth

C/C(=C\c1ccn(-c2ccc(N)c(F)c2)n1)[C@@H]1C[C@@H]2O[C@]2(C)CCC[C@H](C)[C@H](O)[C@@H](C)C(=O)C(C)(C)[C@@H](O)CC(=O)O1
active: [10] -8.2% | [11] -26% | [15] 0.639% | [18] -26.4%
inactive: [1] 30.4% | [2] 50.9% | [3] 25.7% | [4] 38.1% | [5] 15.9% | [6] 53.2% | [7] 18.7% | [8] 26.5% | [9] 25.3% | [12] 10.5% | [13] 46.3% | [14] 19.6% | [16] 30% | [17] 17.1% | [19] 68.7% | [20] 13.3%

COC(=O)[C@@H](C[C@H](Cc1ccccc1)NC(=O)c1csc([C@@H](C[C@H](C(C)C)N(C)C(=O)[C@@H](NC(=O)[C@H]2CCCCN2C)C(C)C)OC(C)=O)n1)NC(=O)OCc1ccccc1
active: [2] -36.8% [9.5 µM] | [5] 5.31% [9.5 µM] | [7] -45.5% [9.5 µM] | [10] -65.4% [9.5 µM] | [11] -3.78% [9.5 µM] | [12] 2.99% [9.5 µM] | [13] -42.5% [9.5 µM] | [17] 3.92% [9.5 µM] | [18] -19.1% [9.5 µM] | [19] 6.49% [9.5 µM] | [20] -41.7% [9.5 µM]
inactive: [1] 35.1% [9.5 µM] | [3] 43.1% [9.5 µM] | [4] 12.1% [9.5 µM] | [6] 25.7% [9.5 µM] | [8] 14.1% [9.5 µM] | [9] 15.8% [9.5 µM] | [14] 18.6% [9.5 µM] | [15] 39.8% [9.5 µM] | [16] 15.2% [9.5 µM]

CCCCCCCCCCCCCC[P+](CCCCCC)(CCCCCC)CCCCCC
inactive: [12] 39%
active: [1] -39.3% | [2] -1.45% | [3] -11.9% | [4] -2.18% | [5] -59.4% | [6] -67.1% | [7] -71.4% | [8] -35% | [9] -65.8% | [10] -65.4% | [11] -100% | [13] -83.9% | [14] -38.3% | [15] -97.7% | [16] -4.6% | [17] -68.4% | [18] 5.67% | [19] -34.6% | [20] -36.5%

CC1=C(CCCOC(=O)[C@H](N)CC(C)C)C2=C(C)C3(CC3)[C@@](C)(O)C(=O)C2=C1
inactive: [3] 18.5% | [7] 31.3% | [11] 11.6% | [12] 101% | [14] 11.5% | [16] 14.6% | [19] 24.4%
active: [1] -27.6% | [2] 0.712% | [4] -13% | [5] 2.82% | [6] -13.6% | [8] 0.0474% | [9] 1.3% | [10] -46.1% | [13] -44.7% | [15] -74.7% | [17] -5.7% | [18] -7.07% | [20] -33.2%

Cn1cc(-c2csc(-c3cn(CCN4CCOCC4)c4ccccc34)n2)c2cccnc21
inactive: [1] 62.6% | [2] 41.4% | [3] 84.8% | [4] 55.3% | [5] 75.3% | [6] 48.6% | [7] 40.6% | [8] 63% | [9] 75.5% | [10] 51.2% | [11] 89.1% | [12] 44.8% | [13] 81.4% | [14] 69.8% | [15] 93.7% | [16] 79.8% | [17] 72.2% | [18] 73.2% | [19] 90.7% | [20] 39%

CN[C@]1(c2ccccc2Cl)CCCC[C@H]1NCCCN1CCN(C)CC1
inactive: [1] 109% | [2] 94.5% | [3] 106% | [4] 93.8% | [5] 110% | [6] 79.1% | [7] 93.9% | [8] 98.5% | [9] 92.2% | [10] 108% | [11] 108% | [12] 90.3% | [13] 104% | [14] 94.2% | [15] 97.4% | [16] 94.1% | [17] 102% | [18] 94.8% | [19] 102% | [20] 98.9%

C[C@]12C[C@@H](CO)[C@H](O)C[C@@H]1CC[C@@H]1[C@@H]2CC[C@]2(C)[C@@H](O)CC[C@@H]12
inactive: [1] 102% | [2] 102% | [3] 91.1% | [4] 107% | [5] 106% | [6] 87.3% | [7] 77.7% | [8] 99.7% | [9] 102% | [10] 108% | [11] 106% | [12] 74.7% | [13] 90.6% | [14] 111% | [15] 113% | [16] 103% | [17] 113% | [18] 95.8% | [19] 90.4% | [20] 103%

O=C(CC1(O)C(=O)N(Cc2ccccc2)c2ccc(Cl)cc21)c1ccc(C(=O)NCC2CCC3(CC2)OOC2(CCCCC2)OO3)cc1 (stereo not given)
active: [1] -67% | [2] -41.3% | [4] -65.3% | [5] -47.2% | [6] -73.2% | [7] -26.7% | [8] -55.8% | [9] -73.6% | [10] -66.5% | [11] -97.6% | [12] -49% | [13] -70.3% | [14] -74.9% | [15] -80.5% | [16] -49.6% | [17] -8.3% | [18] -81.1%
inactive: [3] 64.2% | [19] 26.4% | [20] 25.5%

COc1cc([C@@H]2c3cc4c(cc3[C@H](OC(C)=O)[C@H]3COC(=O)[C@@H]23)OCO4)cc(OC)c1OC
active: [1] 0.572% | [5] -4.08% | [7] -34.7% | [9] 2.27% | [10] -75.8% | [11] 3.27% | [14] 8.36% | [17] -15.7% | [18] -33.4% | [20] -15.2%
inactive: [2] 33.2% | [3] 36.3% | [4] 10.6% | [6] 27.2% | [8] 10.5% | [12] 11.2% | [13] 57.1% | [15] 52% | [16] 33% | [19] 49.2%

Brc1ccc2c(c1)c(-c1nc(-c3c[nH]c4ncccc34)cs1)cn2CCN1CCOCC1
inactive: [1] 71.8% | [2] 60.2% | [3] 72.1% | [4] 60.4% | [5] 63.2% | [6] 52.2% | [7] 76.1% | [8] 61.7% | [9] 67.5% | [10] 64.3% | [11] 86.5% | [12] 24.3% | [13] 88.5% | [14] 53.3% | [15] 74.6% | [16] 65.4% | [17] 74.4% | [18] 61% | [19] 99.7% | [20] 63.8%

CCCCCCCCCCCCCCCCCC1OC[C@@H](COC(=O)O[C@@H](C(=O)O[C@H]2C[C@@]3(O)[C@@H](OC(=O)c4ccccc4)[C@@H]4[C@]5(OC(C)=O)CO[C@@H]5C[C@H](O)[C@@]4(C)C(=O)[C@H](OC(C)=O)C(=C2C)C3(C)C)[C@@H](NC(=O)c2ccccc2)c2ccccc2)O1 (stereo not given in full)
inactive: [1] 54.2% | [2] 83.4% | [3] 55.7% | [4] 68.4% | [5] 20.4% | [6] 66.4% | [7] 57.6% | [8] 47.5% | [9] 90.6% | [10] 13.1% | [11] 45.1% | [12] 46.6% | [13] 50.5% | [14] 60.5% | [15] 63.1% | [16] 66% | [17] 61% | [18] 51.9% | [19] 69.8% | [20] 38.8%

O=C1CN=C(c2ccc(Cl)cc2)c2sccc2N1
inactive: [1] 98% | [2] 93.6% | [3] 91.2% | [4] 106% | [5] 108% | [6] 97.4% | [7] 82.5% | [8] 101% | [9] 103% | [10] 123% | [11] 109% | [12] 88.1% | [13] 97.4% | [14] 100% | [15] 100% | [16] 106% | [17] 96.5% | [18] 93.4% | [19] 119% | [20] 110%

COC(=O)[C@@H](C)C[C@H](Cc1ccccc1)NC(=O)c1csc([C@@H](C[C@H](C(C)C)N(C)C(=O)[C@@H](NC(=O)C23CC(NC(C)=O)(C2)C3)C2CC2)OC(C)=O)n1
inactive: [1] 60.2% | [2] 107% | [3] 105% | [4] 67.9% | [5] 36.6% | [6] 38.5% | [8] 93.5% | [9] 65% | [10] 32.5% | [11] 61.6% | [12] 14.2% | [13] 56.4% | [14] 57.9% | [15] 36.9% | [16] 55.6% | [17] 82% | [18] 42.4% | [19] 46.2% | [20] 41%
active: [7] 2.4%

CCn1nccc1NC(=O)C(=O)c1cn(Cc2ccc(F)cc2)c2cccc(OC)c12
inactive: [1] 95.8% | [2] 75.1% | [3] 102% | [4] 75.9% | [5] 98.2% | [6] 46.6% | [7] 57.3% | [8] 92.4% | [9] 72.7% | [10] 106% | [11] 106% | [12] 79.9% | [13] 109% | [14] 91.9% | [15] 90.1% | [16] 98.1% | [17] 106% | [18] 98.1% | [19] 97.6% | [20] 88.1%
